# Bioassay records: PubChem, The Scripps Research Institute Molecular Screening Center
# Compounds with a hit are over-represented: about 4.6% of the library has one in this group of screens.
# ssDAF12 agonist – S. stercoralis DAF-12 nuclear receptor activators, primary screen, cell-based, luminescence, HEK293, GRIP1 co-expression, lit1-tk-luc | HEK293 ssDAF-12/GRIP1 lit1-tk-luc reporter; % of 3 µM dafachronic acid response | 370,000 tested, 1% active | AID 652126, 2013 | activation, % at 6.8 µM;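 active means activation above the mean over all tested compounds plus 3 SD, cut at about 0.9% in these data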;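 further: 0% = DMSO-only wells and 100% = 3 µM delta7-dafachronic acid wells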
# DAX1 inh-1 – DAX1 (NR0B1) inhibitors, primary screen, cell-based, HEK293, Gal4-DAX1, luciferase luminescence; inhibition, % at 6.75 µM; 340,000 tested, 0.99% active; Nuclear receptor subfamily 0 group B member 1 (Homo sapiens), P51843; HEK293 Gal4-DAX1 luciferase reporter;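 active means inhibition above the mean over all tested compounds plus 3 SD, cut at about 4.2% in these data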;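 further: 0% = DAX1-transfected cells with DMSO and 100% = empty-vector control cells with DMSO; inhibition shows as a rise in luminescence from relieved DAX1 repression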
# hcDAF-12 act – H. contortus DAF-12 nuclear receptor activators, primary screen, cell-based, luminescence, HEK293, lit1-tk-luc reporter; HEK293 hcDAF-12 lit1-tk-luc reporter; 0% DMSO, 100% Δ7-dafachronic acid; activation, % at 6.8 µM; 370,000 tested, 1.4% active;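 active means activation above the mean of all tested compounds plus 3 SD, cut at about 5.5% in these data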;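 further: 100% = response to 3 µM Δ7-dafachronic acid high control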
# DAX1 inh-2 – DAX1 (NR0B1) inhibitors on StAR promoter, primary screen, cell-based, luminescence, SF-1 (NR5A1), full-length DAX-1; HEK293T StAR-luciferase reporter, SF-1/DAX-1 repression relief; inhibition, % at 6.8 µM; 370,000 tested, 1.1% active;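 active means inhibition above the mean over all tested compounds plus 3 SD, cut at about 3.6% in these data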;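 further: 0% = DAX-1 cells with DMSO and 100% = cells lacking DAX-1 with DMSO; higher inhibition means more luminescence from relief of DAX-1 repression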
# Wee1 stabilizer – Wee1 degradation inhibitors, primary screen, cell-based, HeLa, Wee1K328M-luciferase, luminescence; Wee1-like protein kinase (Homo sapiens), P30291; reporter increase, % at 5 µM; 220,000 tested, 1.2% active; AID 1321, 2008; HeLa Luc-Wee1K328M stability; 100% = proteasome inhibitor MG132 effect;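 active means activation above the mean of all tested compounds plus 3 SD, set per screening run, cut at about 8.8% in these data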;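 further: cells exposed to compound for 20 h before luminescence read; 0% = DMSO alone and 100% = MG132 at 30 µM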
# Target sequence (P30291 whole entry K328M): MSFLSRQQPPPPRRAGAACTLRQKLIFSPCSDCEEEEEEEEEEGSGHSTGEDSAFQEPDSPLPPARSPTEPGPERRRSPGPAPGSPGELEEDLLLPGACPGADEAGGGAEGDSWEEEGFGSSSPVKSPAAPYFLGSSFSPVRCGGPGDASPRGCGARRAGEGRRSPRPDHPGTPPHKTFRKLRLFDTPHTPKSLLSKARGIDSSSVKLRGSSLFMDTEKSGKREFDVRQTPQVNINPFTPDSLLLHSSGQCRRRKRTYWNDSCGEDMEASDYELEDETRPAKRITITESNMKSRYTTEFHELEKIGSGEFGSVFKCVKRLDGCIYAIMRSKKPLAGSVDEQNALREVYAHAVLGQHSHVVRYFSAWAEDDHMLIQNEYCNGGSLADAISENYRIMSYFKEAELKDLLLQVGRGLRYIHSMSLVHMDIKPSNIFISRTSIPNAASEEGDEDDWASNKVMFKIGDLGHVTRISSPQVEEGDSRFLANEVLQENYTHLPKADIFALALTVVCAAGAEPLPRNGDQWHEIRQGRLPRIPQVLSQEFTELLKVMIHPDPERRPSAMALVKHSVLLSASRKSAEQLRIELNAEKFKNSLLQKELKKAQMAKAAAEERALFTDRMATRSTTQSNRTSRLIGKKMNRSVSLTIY
# hgDAF-12 ag – H. glycines DAF-12 receptor agonists, primary screen, cell-based, luminescence, HEK293, GAL4 fusion, UAS-luciferase; HEK293 GAL4-hgDAF12 UAS-luciferase reporter, agonist luminescence; normalized to butyrate control; activation, % at 6.8 µM; 370,000 tested, 1.8% active; AID 687014, 2013;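 active means activation above a cutoff set at the mean of all screened compounds plus 3 SD, cut at about 10% in these data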;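 further: 0% = DMSO wells and 100% = sodium butyrate wells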
# LXRb hcDAF ctr – LXR agonists, Gal4 luciferase reporter, confirmation, counter-screen for hcDAF-12 agonist project, cell-based, luminescence, HEK293, H. contortus campaign | shares compounds with hcDAF-12 act | HEK293 Gal4-LXR tk-luc reporter, 24 h; normalized: DMSO 0%, positive control 100% | activation, % at 6.8 µM | 3,400 tested, under 10 active;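 active means mean percent activation of the reporter above a cutoff set as the average over tested compounds plus their standard deviation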
# hcDAF12 ag – H. contortus DAF-12 receptor agonists, confirmation, cell-based, luminescence, HEK293, lit1-tk-luc, triplicate; shares compounds with hcDAF-12 act; HEK293 hcDAF-12 lit1-tk-luc reporter; % of Δ7-dafachronic acid response; activation, % at 6.8 µM; 3,400 tested, 61% active;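 active means mean activation across triplicate tests above the threshold derived from the earlier primary screen, cut at about 5.5% in these data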;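 further: 0% = DMSO only wells and 100% = 3 µM Δ7-dafachronic acid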
# The depositor's hits bear a star; · = no result given.
SMILES,ssDAF12 agonist,DAX1 inh-1,hcDAF-12 act,DAX1 inh-2,Wee1 stabilizer,hgDAF-12 ag,LXRb hcDAF ctr,hcDAF12 ag
COC(=O)[C@]12C[C@H](CC(=O)NCc3cccs3)C(=O)N(Cc3ccc(Cl)cc3Cl)C1=C[C@H](COCc1ccccc1)O[C@@H]2C,-1.2,·,1.4,-1.0,·,-2.2,·,·
CCCCn1c(N)c(N(CC(C)C)C(=O)c2oc3ccc(OCC)cc3c2C)c(=O)[nH]c1=O,-1.3,0.4,1.3,-1.6,·,-2.6,·,·
COc1ccc(NC(=O)c2cc3ccccc3o2)cc1OC,-0.7,3.2,-0.2,0.8,·,5.1,·,·
Cc1ccc2nc(NC(=O)c3cccs3)sc2c1,1.1*,-1.8,10.2*,2.6,-0.7,11.0*,1.5,5.9*
O=C(Nc1ccccc1F)Nc1ccccc1F,-0.9,-1.0,1.4,0.7,4.3,9.9,·,·
COCCCNC(=O)c1cc2c(-c3ccc(Cl)cc3)nn(C)c2s1,-0.5,1.5,4.2,0.0,-2.3,-0.2,·,·
O=[N+]([O-])c1cccc(-c2nnc(-c3ccc4c(c3)OCO4)o2)c1,-0.5,0.8,0.5,-0.1,1.5,2.0,·,·
Cc1ccc(N=Nc2c(C)[nH]n(C(N)=S)c2=O)cc1C,0.1,-0.1,9.2*,1.5,-1.3,6.2,1.4,11.5*
Cc1c(NC(=O)c2nn3c(C(F)(F)F)cc(-c4ccccc4)nc3c2Cl)c(=O)n(-c2ccccc2)n1C,-1.2,-1.3,6.8*,-0.1,-1.3,2.5,-0.3,-0.6
Cc1ccc(NC(=S)Nc2ccccn2)c(C)c1,0.8,1.1,7.2*,1.4,-1.8,6.8,0.9,8.7*
COc1ccc(OC)c(S(=O)(=O)n2ccnc2C)c1,-0.4,-1.1,-0.8,0.2,-0.5,-0.6,·,·
Oc1ccccc1-c1cc(-c2ccccc2)n[nH]1,4.5*,5.9*,19.3*,3.7*,·,19.0*,1.8,20.8*
Cn1nc(-c2ccccc2)c2nc3ccccc3nc21,0.6,-0.2,6.8*,0.1,-1.3,2.5,0.3,6.1*
NC(=O)c1csc(CCNC(=O)c2ccccc2)n1,-1.2,0.1,1.6,-0.8,·,-2.0,·,·
COC(=O)/C=C/c1cc(F)ccc1S(=O)(=O)NC(C)(C)C,-1.7,-0.8,-0.8,0.0,·,0.0,·,·
Fc1ccc(OCc2nnc(-c3ccccc3Br)o2)c(Cl)c1,-0.3,0.7,7.1*,1.4,·,10.8*,0.6,3.3
CC(=O)c1cccc2c(O)c(C3=Nc4ccccc4C3=O)[nH]c12,1.2*,0.4,6.6*,1.2,0.8,4.9,0.6,7.1*
C/C(=N\Nc1cccc2cccnc12)c1ccc(N)cc1,-0.9,1.6,3.4,-0.1,-1.3,1.9,·,·
Cc1[nH]c2ccccc2c1/C=N/Nc1cccc(C(=O)O)c1,0.9*,-2.7,11.3*,1.3,1.8,12.5*,1.1,12.6*
Cc1nnc(SCc2nc3ccccc3s2)n1N,1.0*,3.6,9.5*,4.1*,-2.1,7.7,0.7,12.3*
CCn1c(/C=C/c2c(C)[nH]c3ccccc23)nc2ccccc2c1=O,0.9*,0.2,10.0*,0.3,0.2,5.0,0.0,3.7
Cc1cc(C)n(-c2ccc(C(=O)Nc3cccnc3Cl)cc2)n1,-1.8,-0.4,-1.2,-0.1,1.9,1.2,·,·
CCO/C(C)=N/Oc1cnc2ccccc2c1,-0.2,·,1.6,1.7,·,4.2,·,·
CC(C)CNc1cccc2c1S(=O)(=O)N(Cc1cn(Cc3ccc(F)cc3)nn1)Cc1ccccc1O2,-1.1,·,-3.5,-0.7,·,-2.9,·,·
Cc1nc2ccccc2nc(C)c1=NOCc1ccccc1Cl,-0.3,1.0,8.7*,1.0,-1.1,11.4*,-0.3,-0.8
SMILES,ssDAF12 agonist,DAX1 inh-1,hcDAF-12 act,DAX1 inh-2,Wee1 stabilizer,hgDAF-12 ag,LXRb hcDAF ctr,hcDAF12 ag
COc1ccc([C@H]2OC(=O)C[C@H]2C(=O)N2CCN(C(=O)C3CCCO3)CC2)cc1OC (some centres undefined),-1.5,·,0.2,0.7,·,1.1,·,·
CC(=O)Nc1sc2c(c1C#N)CCCCC2,-1.3,0.3,-0.8,-0.3,0.0,1.4,·,·
COc1ccc(NC(C)C(=O)Nc2cc(C(F)(F)F)ccc2N2CCOCC2)c(OC)c1 (centres undefined),-1.8,-1.6,14.1*,1.4,2.0,-1.2,0.1,-0.8
COc1cccc(/C=N/Nc2ccccc2C(=O)O)c1O,1.4*,5.0*,7.8*,2.7,·,9.1,1.0,11.2*
O=C1CCC([N+](=O)[O-])C(c2ccccc2C(F)(F)F)N1 (centres undefined),-0.4,0.4,-1.6,0.8,·,-0.5,·,·
C[C@H](CO)N1C[C@H](C)[C@H](CN(C)S(=O)(=O)c2cccc(C#N)c2)OCc2cnnn2CCCC1=O,-0.8,2.3,2.0,0.4,·,0.3,·,·
O=C(O)c1cccc(COc2cccc3ccccc23)c1,1.3*,-4.0,9.1*,3.4,·,12.8*,1.6,9.4*
NNc1nc(-c2ccccc2)nc2sc3c(c12)CCCC3,0.6,2.9,7.8*,1.8,1.2,2.9,1.9,18.9*
CC1N(C)c2cc(NC(=O)c3cccs3)c(P(=O)(Nc3ccc([N+](=O)[O-])cc3)N3CCOCC3)cc2C1(C)C (centres undefined),-0.9,-0.5,-0.7,1.0,0.9,6.3,·,·
O=C(O)[C@@H]1Cc2c([nH]c3ccccc23)C2CCC(=O)N21 (some centres undefined),1.6*,-0.7,7.6*,0.0,·,-0.3,-0.4,0.2
COC(=O)C[C@H]1CC[C@H](NC(=O)c2ccc(F)cc2)[C@@H](CO)O1,-0.6,·,1.2,0.4,·,0.0,·,·
Cc1csc(NC(=O)CCCNC(=O)c2ccc(Cl)cc2)n1,-0.4,2.3,-0.6,0.5,·,-1.0,·,·
